Results published in PubChem BioAssay (NCI).
The panel holds about 83,000 compounds, 20% with a hit somewhere; the sample as a whole holds those more often.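 96-well plates, one dose, 48 hours. Percent growth reported; active if below 10.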 Values without a mark were called inactive. The source made the active and inactive calls.

Experiments:
Test in all cases: NCI-60 one-dose screen, 48 h (100 = growth as untreated, 0 = no growth, -100 = all killed)
Conditions in all cases: 10 µM unless noted
NCI-H23 lung = test system: NCI-H23 lung
NCI-H226 lung = test system: NCI-H226 lung
NCI-H322M lung = test system: NCI-H322M lung
HOP-62 NSCLC = test system: HOP-62 NSCLC
NCI-H460 lung = test system: NCI-H460 lung
HOP-92 NSCLC = test system: HOP-92 NSCLC
NCI-H522 lung = test system: NCI-H522 lung
A549/ATCC NSCLC = test system: A549/ATCC NSCLC
786-0 renal = test system: 786-0 renal
COLO 205 colon = test system: COLO 205 colon

| SMILES | growth (NCI-H23 lung) | growth (NCI-H226 lung) | growth (NCI-H322M lung) | growth (HOP-62 NSCLC) | growth (NCI-H460 lung) | growth (HOP-92 NSCLC) | growth (NCI-H522 lung) | growth (A549/ATCC NSCLC) | growth (786-0 renal) | growth (COLO 205 colon) |
| --- | --- | --- | --- | --- | --- | --- | --- | --- | --- | --- |
| CCCOc1ccc(-c2nc(-c3ccc(N)cc3)cs2)cc1 | 96.8% | 111% | 103% | 107% | 98% | 94.4% | 89.3% | 93.5% | 87.1% | 143% |
| Cc1ccc(-c2cc(-c3ccc(C)cc3)nc(N3CCN(CCNc4ccnc5cc(Cl)ccc45)CC3)n2)cc1 | 41.7% | 18% | 55.7% | 41.6% | 6.78% (active) | -12.7% (active) | 59.6% | 59.1% | -38.8% (active) | 10.9% |
| CCOC(=O)C1=C(C(=O)c2ccc(Br)cc2)C(c2ccc(Br)cc2)NC(=S)N1 (stereo not given) | 98% | 94.9% | 97.3% | 88.4% | 101% | 96.3% | 95.9% | 100% | 106% | 118% |
| C=C(C)[C@@H]1CC[C@]2(C)[C@H](CC=C3[C@@H]4[C@@H](C)[C@H](C)CC[C@]4(C(N)=O)CC[C@]32C)[C@@]1(C)CCC#N | 6.47% [100 µM] (active) | -22.2% [100 µM] (active) | 0.378% [100 µM] (active) | -1.03% [100 µM] (active) | -38.4% [100 µM] (active) | -37.7% [100 µM] (active) | -6.12% [100 µM] (active) | 9.82% [100 µM] (active) | -36.5% [100 µM] (active) | -78.9% [100 µM] (active) |
| C=C1C(=O)O[C@H]2[C@H]1CC/C(COC(=O)NCc1ccc(Cn3c(=O)sn(-c4ccc(Cl)cc4)c3=O)cc1)=C\CC[C@@]1(C)O[C@@H]21 | 94.9% | 87.4% | 104% | 106% | 101% | 45.5% | -8.38% (active) | 95.9% | 70.8% | 24% |
| COc1cc2c(c(OC)c1OC)-c1cc(I)c(O)cc1[C@@H](NC(C)=O)CC2 | 48.8% | 5.87% (active) | 70.3% | 42% | 3.02% (active) | 62.1% | -12.2% (active) | 14.9% | 29.7% | -64% (active) |
| Nc1cc(Cl)cc2cccnc12 | 88.6% | 81.4% | 116% | 95.5% | 112% | 102% | 96.7% | 111% | 109% | 124% |
| Cc1cc(C)c(O)c(CNCCCNCc2cc(C)cc(C)c2O)c1 | 81.7% | 91.4% | 45.7% | 74.9% | 40.7% | 40.5% | 42.4% | 78.8% | 80% | 9.05% (active) |
| O=C(Nc1cccc2ccccc12)c1cc2ccccc2cc1O | 8.03% (active) | 12.5% | -4.28% (active) | 12.5% | 7.16% (active) | -22% (active) | 9.44% (active) | 11.3% | 22.2% | 112% |
| Cn1cc(-c2noc(-c3cn(C)c4ncc(F)cc34)n2)c2cc(Br)ccc21 | 79.9% | 98.7% | 53.7% | 67.8% | 22.8% | 81.1% | 74.8% | 45.2% | 49.4% | 77.9% |
| COc1ccc(C2NC(=O)C(C#N)c3c2sc2c(F)cccc32)cc1 (stereo not given) | 76.3% | 60.3% | 65.3% | 46.4% | 28.6% | 54.2% | 20.1% | 42.6% | 71% | 91.6% |
| C=C(CC(=O)OC)C(C)=O | 105% | 104% | 119% | 98.7% | 111% | 112% | 101% | 114% | 106% | 116% |
| CCN(CC)c1ccc2cc(C(Nc3ccc(Cl)cc3)c3nnnn3C(C)(C)C)c(=O)oc2c1 (stereo not given) | 95.6% | 82.9% | 93.8% | 99.5% | 84.1% | 76.9% | 79.5% | 77.9% | 94% | 114% |
| O=C(Nc1cccnc1)c1ccc2ccc3ccc(C(=O)Nc4cccnc4)nc3c2n1 | 23.1% | 4.52% (active) | 10.5% | 9.18% (active) | 1.69% (active) | 23.9% | 30.7% | 22.1% | 19.9% | 13.2% |
| COc1ccc(CC(C#N)c2ccc(Cl)cc2)cc1 (stereo not given) | 77.2% | 87.5% | 93.9% | 74.3% | 83.7% | 83.8% | 78.1% | 79.1% | 87% | 94% |
| COc1ccc(-c2cc(-c3ccccc3)nc(NCCNc3ccnc4cc(Cl)ccc34)n2)cc1 | -77.2% (active) | -37.9% (active) | -81% (active) | -83.8% (active) | -60% (active) | -77.4% (active) | -61.9% (active) | -75.5% (active) | -81.7% (active) | -80.8% (active) |
| Cc1ccc(-n2nc3n(/c2=N\C(=O)NS(=O)(=O)c2ccc(C)cc2)CCN3C2=NCCN2)cc1 | 106% | 95.3% | 105% | 93.4% | 106% | 104% | 88.6% | 95.4% | 99.4% | 115% |
| O=S(=O)(/N=c1/n(-c2ccccc2)nc2n1CCN2C1=NCCN1)c1ccc(-c2ccccc2)cc1 | 101% | 101% | 104% | 99.1% | 94.8% | 82.3% | 106% | 90.1% | 89% | 109% |
| COc1cc(Cl)cc(-c2nn(C(=O)NS(=O)(=O)c3ccccc3)cc2-c2ccncc2)c1 | 90.4% | 69.3% | 96% | 68.6% | 107% | 47.7% | 82.5% | 78.5% | 70.9% | 69.7% |
| CC(C)OC(=O)Nc1cc(F)c(F)cc1F | 99% | 98% | 96.3% | 99.8% | 104% | 102% | 97.8% | 97.8% | 107% | 113% |
| CCOC(=O)n1cc(C2=C(c3ccc(OC)c(OC)c3)COC2=O)c2ccccc21 | 39.3% | 55.5% | 52% | 26.1% | 8.64% (active) | 5.33% (active) | -23.6% (active) | 17.8% | 23.5% | -60.7% (active) |
| COc1cc(C(=O)/C=C/c2c(-c3ccc(F)cc3)nc3sccn23)cc(OC)c1OC | 56.5% | 76.1% | 29.9% | 61.3% | -1.39% (active) | -14.9% (active) | -18.2% (active) | 41.1% | 61.5% | 12.3% |
| Cc1ccc2c(c1)C(C)Cc1c(Cl)ncnc1N2C (stereo not given) | 20.7% | -7.14% (active) | 32.3% | 17.5% | 30.6% | 28.9% | 69% | 16.4% | 1.48% (active) | -56.1% (active) |
| COc1ccc(C(=O)CSc2nccc(Nc3ccc(C(=O)O)cc3)n2)cc1 | 99.2% | 92.8% | 106% | 99.7% | 103% | 97.4% | 92.9% | 99.7% | 103% | 107% |
| CC1(C)CC[C@]2(C(=O)OC(=O)[C@]34CCC(C)(C)C[C@@H]3C3=CC[C@@H]5[C@@]6(C)CCC(=O)C(C)(C)[C@@H]6CC[C@@]5(C)[C@]3(C)CC4)CC[C@]3(C)C(=CC[C@@H]4[C@@]5(C)CCC(=O)C(C)(C)[C@@H]5CC[C@]43C)[C@H]2C1 | 58.9% [100 µM] | 68.1% [100 µM] | 86.9% [100 µM] | 74.7% [100 µM] | 58.3% [100 µM] | 45.6% [100 µM] | 56.2% [100 µM] | 76.5% [100 µM] | 64.1% [100 µM] | 88.6% [100 µM] |
| Cc1ccc(S(=O)(=O)Oc2ccc([N+](=O)[O-])cc2[N+](=O)[O-])cc1 | 97% | 68.9% | 122% | 115% | 110% | 65.3% | 18.3% | 104% | 47.7% | 85.8% |
